# In PubChem BioAssay AID743192 (National Center for Advancing Translational Sciences (NCATS), 2013):
# Calls of active or inactive are those of the source. Calls come from the whole dose curve; as a rule, active = well fitted curve in the direction sought with a large enough effect; inactive = no such curve, though single readings can be large or run the other way.
# Target: L-lactate dehydrogenase B chain (Homo sapiens) (UniProt P07195)
# Assay: Extended Characterization of HPGD Inhibitors: Counterscreen Against LDHB
# Conditions: LDHB enzyme, diaphorase/resazurin coupled fluorescence; series mostly up to 114 µM; activity, negative = inhibition: at the top concentration
# From the text: The central role of HPGD is to inactivate prostaglandins such as prostaglandin E2 (PGE2) or prostaglandin D2 (PGD2). These prostaglandins are involved in a number of processes, including inflammation, differentiation, and cellular signaling, which makes HPGD an important target for pharmacological intervention. A number of prostaglandins of particular biological interest have been identified as substrates of HPGD. […] Over-production of PGE2 has been reported to promote tumor-associated neovascularization, cell proliferation, and tumor growth. […] In order to further characterize the compounds, we ran them against an LDHB counterscreen. LDHA converts pyruvate to lactate while regenerating NAD+ from NADH. LDHA enzymatic activity is then coupled to the activity of diaphorase, which reversibly catalyzes the reaction of NAD+ to NADH while simultaneously reducing resazurin to the fluorescent resorufin. This change in fluorescence signal (excitation 544 nm; emission, 590 nm) was monitored using the ViewLux CCD imager (Perkin Elmer). Data were normalized against no enzyme control wells and no compound control wells. NIH Chemical Genomics Center [NCGC] NIH Molecular Libraries Probe Centers Network [MLPCN] MLPCN Grant: MH084681 Assay Submitter (PI): Structural Genomics Consortium
# 3 uL of LDHB enzyme in assay buffer are added to plate before 23 nL of compound/control are pinned into the solution. After a 15 min incubation, 1 uL of NADH (60 uM final) and sodium pyruvate (160 uM final) are added, incubated at 8 min at RT before another 1 uL of Diaphorase / Resazurin is added. The plate is read on the ViewLux after a 10 min RT incubation
# Chain of L-lactate dehydrogenase B chain (Homo sapiens) (P07195 whole entry, looked up): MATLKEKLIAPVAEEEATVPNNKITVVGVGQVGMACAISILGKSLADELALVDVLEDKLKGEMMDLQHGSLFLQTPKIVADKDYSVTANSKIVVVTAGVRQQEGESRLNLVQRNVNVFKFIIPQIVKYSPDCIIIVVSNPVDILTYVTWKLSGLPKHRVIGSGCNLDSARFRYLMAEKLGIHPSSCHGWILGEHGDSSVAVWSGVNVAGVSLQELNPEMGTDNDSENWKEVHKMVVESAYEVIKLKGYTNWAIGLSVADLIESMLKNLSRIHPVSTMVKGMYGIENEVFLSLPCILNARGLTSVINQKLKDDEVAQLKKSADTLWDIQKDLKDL
row,SMILES,"activity, negative = inhibition"
1,Cc1ccc(-n2c(C)cc(-c3nnc4n3CCCCC4)c2C)cc1,7.15% (inactive)
2,O=C(c1ccc2c(c1)ncn2-c1cccc(Cl)c1)N1CCCCC1,11.5% (inactive)
3,Cc1cc(-c2nnc3n2CCCCC3)c(C)n1-c1ccc(Cl)c(Cl)c1,11% (inactive)
4,Cc1cccc(-n2cnc3cc(C(=O)N4CCCC(C)(C)C4)ccc32)c1,-0.0782% (inactive)
5,Cc1cc(-c2nnc3n2CCCCC3)c(C)n1-c1cccc(C#N)c1,0.167% (inactive)
6,Cc1cccc(-n2cnc3cc(C(=O)N4CCCC(C(F)(F)F)C4)ccc32)c1 (stereo not given),3.07% (inactive)
7,Cc1cc(-c2nnc3n2CCCCC3)c(C)n1-c1cccc(Cl)c1,1.42% (inactive)
8,Cc1cc(-c2nnc3n2CCCCC3)c(C)n1-c1cccc(C(F)(F)F)c1,4.68% (inactive)
9,O=C(c1ccc2c(c1)ncn2-c1cccc(C(F)(F)F)c1)N1CCCCC1,5.8% (inactive)
10,COc1ccc(-n2cnc3cc(C(=O)N4CCCCC4)ccc32)cc1,5.92% (inactive)
